This note sets out measurements from PubChem BioAssay (Tox21).

The structures appear in SMILES notation. Records with an inconclusive call do not appear. The source holds several records for some structures; these can differ, active in one and inactive in another. Active and inactive are the calls of the source. Unless noted, calls follow the shape of the full dose curve.

Assay [1] in a line: qHTS assay to identify small molecule agonists of the vitamin D receptor (VDR) signaling pathway - cell viability counter screen (AID 743224; active = well fitted curve in the direction sought with a large enough effect in the repeat runs; an effect the other way counts as inactive or inconclusive; also: nearly all actives have a fitted effect of over 50% in size; also: potency is read from the fitted curve at half-maximal effect). Put shortly: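 Plated VDR-bla cells (4 h, 37C) received compound, incubated 16 h, then LiveBLAzer substrate 2 h RT; CellTiter-Glo added afterwards, luminescence read at 30 min.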
A general note: In qHTS, concentration-response curves come from the screen itself.

Assay [2] in a line: qHTS assay to identify small molecule antagonists of the vitamin D receptor (VDR) signaling pathway - cell viability counter screen (AID 743225; active = well fitted curve in the direction sought with a large enough effect in the repeat runs; an effect the other way counts as inactive or inconclusive; also: nearly all actives have a fitted effect of over 50% in size). Put shortly:
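Cytotoxicity counter screen read by CellTiter-Glo luminescence (30 min, room temperature) in the same wells as the VDR-bla antagonist readout. HEK 293T VDR-UAS-bla cells had 16 h at 37C with compound and 3 nM (final) 1-alpha,25-dihydroxyvitamin D3, then 2 h with FRET substrate.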

A short description of assay [3]: qHTS assay to identify small molecule agonists of the endoplasmic reticulum stress response signaling pathway (AID 1159516; active = well fitted activation curve with a large enough effect in the signal ratio in the repeat runs, not every such curve was filed as active; the % refers to the signal ratio). The gist of the method: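 An ESRE-bla HeLa cell assay: compounds were pin-transferred from DMSO onto overnight-plated cells and left 5 hr at 37 C. Substrate was then loaded for 2 hr at room temperature before reading fluorescence at 460 nm and 530 nm.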

Assay [4] can be described thus: qHTS assay to identify small molecule agonists of the endoplasmic reticulum stress response signaling pathway - cell viability counter screen (AID 1159517). Also: nearly all actives have a fitted effect of over 50% in size. Also: potency is read from the fitted curve at half-maximal effect. The gist of the method:
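CellTiter-Glo was added to wells already read for beta-lactamase FRET, and luminescence was recorded 30 min later. Cells: ESRE-bla HeLa, 1,500 per well, compound exposure 5 hr at 37 C.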

Assay [5] is described as follows: qHTS assay to identify small molecule antagonists of the retinoid-related orphan receptor gamma (ROR-gamma) signaling pathway - cell viability counter screen (AID 1159520; active = well fitted curve in the direction sought with a large enough effect in the repeat runs; an effect the other way counts as inactive or inconclusive; also: nearly all actives have a fitted effect of over 50% in size; also: potency is read from the fitted curve at half-maximal effect). The gist of the method:
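Tet-on ROR gamma CHO cells (1,000/well) were plated 4 hr, given compounds in DMSO for 2 hr at 37 C, then induced with 1 uM final doxycycline for 16 hr. Viability was read as ATP by CellTiter-Glo luminescence after 30 min.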

The target in assay [6] is Nuclear receptor ROR-gamma (Homo sapiens) (UniProt P51449). Briefly: qHTS assay to identify small molecule antagonists of the retinoid-related orphan receptor gamma (ROR-gamma) signaling pathway (AID 1159521; active = well fitted curve in the direction sought with a large enough effect in the repeat runs; an effect the other way counts as inactive or inconclusive; also: nearly all actives have a fitted effect of over 50% in size; also: potency is read from the fitted curve at half-maximal effect). Put shortly:
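Antagonist read-out: drop in luminescence (ONE-Glo) from an RORE-LUC reporter in CHO cells with doxycycline-inducible ROR-gamma; 2 hr compound pretreatment, 1 uM doxycycline, 16 hr incubation at 37 C.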

The nature of assay [7]: qHTS assay to identify small molecule agonists of the AP-1 signaling pathway - cell viability counter screen (AID 1159525). Also: nearly all actives have a fitted effect of over 55% in size. Also: potency is read from the fitted curve at half-maximal effect. Put shortly: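 ME-180 AP-1-bla, 2500 cells/well, Opti-MEM + 0.5% dialyzed FBS; overnight 37 °C; cpd 15-pt titration, 5 h 37 °C; CellTiter-Glo 30 min RT; luminescence read; normalised to TOAB and DMSO controls.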
A short description of assay [8]: qHTS assay to identify small molecule agonists of the AP-1 signaling pathway (AID 1159526).
In assay [9] the target is Retinoic acid receptor RXR-alpha (Homo sapiens) (UniProt P19793). The assay is described as follows: qHTS assay to identify small molecule agonists of the RXR signaling pathway (AID 1159527). Also: nearly all actives have a fitted effect of over 35% in size. The gist of the method: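 Agonist-mode beta-lactamase reporter assay: HEK 293T RXR-alpha-UAS-bla cells treated 16 hr at 37 C with compounds, 9-cis retinoic acid as positive control. LiveBLAzer FRET substrate, 405 nm excitation, 460/530 nm emission.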
Sequence of Retinoic acid receptor RXR-alpha (Homo sapiens) (P19793 whole entry, looked up): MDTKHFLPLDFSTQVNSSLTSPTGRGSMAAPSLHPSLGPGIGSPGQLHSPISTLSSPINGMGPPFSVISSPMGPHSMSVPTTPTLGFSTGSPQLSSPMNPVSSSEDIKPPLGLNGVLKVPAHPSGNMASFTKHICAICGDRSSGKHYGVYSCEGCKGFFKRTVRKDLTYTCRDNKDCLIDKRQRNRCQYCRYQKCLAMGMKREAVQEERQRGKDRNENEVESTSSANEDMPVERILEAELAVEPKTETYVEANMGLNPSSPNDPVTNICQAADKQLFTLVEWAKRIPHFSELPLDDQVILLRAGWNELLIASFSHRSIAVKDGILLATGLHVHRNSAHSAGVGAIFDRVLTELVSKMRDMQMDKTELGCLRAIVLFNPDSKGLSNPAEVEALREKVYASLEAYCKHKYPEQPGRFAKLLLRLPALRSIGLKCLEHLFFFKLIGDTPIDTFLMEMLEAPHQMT

`CC(CC(C(N)=O)(c1ccccc1)c1ccccc1)N(C)C` (stereo not drawn): the Potency result in assay [1], in [2], in [3], in assay [4], in assay [5] and in [6] was “inactive” in each case. The Potency result in assay [7], in assay [8] and in assay [9] was “inactive” throughout.

In the case of `Cc1nnc(-c2ccccc2)c(=O)n1N`, the Potency entry in [2], in [3], in assay [4], in assay [5], in [7] and in assay [8] was “inactive” throughout. Moreover, in [9], the Potency result is “inactive”.

As for `NC(=S)c1c(Cl)cccc1Cl`, the Potency result in [1], in assay [3], in [4], in [5], in assay [6] and in assay [7] was “inactive” each time. Moreover, the Potency result in assay [8] and in assay [9] was “inactive” in each case.

Regarding `O=C(NCNC(=O)NC1C(=O)NC(=O)N1CO)NC1C(=O)NC(=O)N1CO` (stereo not drawn), the Potency result in assay [1], in [3], in [4], in assay [5], in assay [6] and in assay [7] was “inactive” each time. The Potency entry in assay [8] and in assay [9] was “inactive” in each case.

As for `CCCCC1C(=O)NC(=O)N(C2CCCCC2)C1=O` (stereo not drawn), the Potency entry in assay [1], in assay [2], in assay [3], in assay [4], in assay [5] and in assay [7] was “inactive” in each case. For the same molecule, the Potency entry in [8] and in assay [9] was “inactive” each time.

As to `O=[N+]([O-])c1cc(Cl)c(Cl)cc1Cl`, the Potency result in [1], in assay [2], in [3], in assay [4], in assay [5] and in [6] was “inactive” each time. The Potency entry in [7], in [8] and in assay [9] was “inactive” in each case.

Regarding `CCCCCCCCP(=O)(O)O`, the Potency entry in assay [1], in assay [2], in assay [3], in assay [4], in assay [5] and in [7] was “inactive” each time. In addition, the Potency entry in assay [8] and in assay [9] was “inactive” each time.

For `CC[N+]1(C)CCCC(OC(=O)C(O)(c2ccccc2)c2ccccc2)C1` (stereo not drawn), the Potency entry in [1], in [2], in assay [3], in [4], in assay [5] and in assay [6] was “inactive” each time. Also, the Potency entry in assay [7], in assay [8] and in assay [9] was “inactive” throughout.

On to `Cc1ccc2c(C)cccc2c1`, for which the Potency entry in [1], in [3], in assay [4], in assay [5], in assay [6] and in [7] was “inactive” in each case. For the same molecule, the Potency result in [8] and in assay [9] was “inactive” throughout.

As for `CCCN(CCC)c1c([N+](=O)[O-])cc(C(C)C)cc1[N+](=O)[O-]`, the Potency result in [1], in [2], in [4], in assay [5], in assay [6] and in [7] was “inactive” throughout. Further, the Potency result in assay [8] and in [9] was “inactive” in each case.

With `CC(C)(C)CC(C)(C)c1ccc(O)cc1`, the Potency in [1] was 15.5 µM (active) and inactive; in assay [4] it was 21.9 µM (active); in assay [5], 27.3 µM (active); in assay [6], 54.5 µM (active) and inactive; in assay [7], 17.4 µM (active). In [3], the Potency result is “inactive”.

As to `CCCC[N+]1(C)[C@@H]2CC(OC(=O)[C@H](CO)c3ccccc3)C[C@H]1[C@@H]1O[C@@H]12` (stereo partly drawn), the Potency entry in [1], in assay [2], in assay [3], in assay [4], in assay [5] and in [6] was “inactive” each time. For the same molecule, the Potency result in [7], in assay [8] and in [9] was “inactive” each time.

On to `CC(C)(C)NCC(O)c1cc(Cl)c(N)c(C(F)(F)F)c1` (stereo not drawn), for which the Potency entry in assay [1], in [3], in [4], in [6], in assay [7] and in assay [8] was “inactive” each time. In [9], the Potency result was “inactive”.

Turning to `Nc1ccc2c(c1)Cc1ccccc1-2`, the Potency result in [1], in assay [2], in assay [3], in assay [4], in assay [5] and in assay [6] was “inactive” in each case. In addition, the Potency result in assay [7], in assay [8] and in assay [9] was “inactive” each time.

As for `CNC(=O)Oc1cccc(N=CN(C)C)c1`, the Potency result in assay [1], in assay [2], in assay [3], in assay [4], in assay [7] and in assay [8] was “inactive” in each case. For the same molecule, the Potency result in assay [9] is “inactive”.

Regarding `O=C1NC(=O)C(=O)C(=O)N1`, the Potency entry in assay [1], in assay [2], in assay [3], in assay [4], in assay [5] and in assay [6] was “inactive” throughout. For the same molecule, the Potency entry in assay [7], in assay [8] and in [9] was “inactive” each time.

`CC(Oc1cccc(Cl)c1)C(=O)O` (stereo not drawn): the Potency result in [1], in assay [2], in assay [3], in assay [4], in [7] and in [8] was “inactive” in each case.

Consider `C#C[C@]1(O)CC[C@H]2[C@@H]3CCC4=CC(=O)CCC4=C3C=C[C@@]21CC`, for which the Potency result in [2], in [3], in assay [4], in [5], in [7] and in assay [8] was “inactive” in each case. For the same molecule, the Potency result in assay [9] was “inactive”. The Potency in [6] was 9.44 µM (active).
